# Counter-ions that a name gives are not always drawn. Values without a mark were called inactive.
# Columns and labels:
# Details in all cases: 20 µM
# [1] = tested on: Salmonella enterica typhimurium; experiment: growth AUC normalised to DMSO control (fraction of control); higher = less growth inhibition, active = hit call of the paper
# In short: (§1)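 Three biological replicates were carried out, with OD578 read hourly for 24 h. Before inoculation at a starting OD578 of 0.01, pathogens were passaged anaerobically twice; plates were pre-reduced mGAM containing 20 μM compound and 1% DMSO, sealed with breathable membranes, and the Haemophilus parainfluenzae medium carried added hemin and NAD. Area under each growth curve was calculated by the trapezoidal rule up to the exponential-to-stationary transition and normalised to DMSO controls on the same plate.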
# Shigella flexneri = experiment: as above
# In short: as §1
# Vibrio cholerae = experiment: as above
# In short: as §1
# [2] = tested on: Yersinia pseudotuberculosis; experiment: as above
# In short: as §1
# P. vulgatus RND KO = experiment: growth AUC normalised to DMSO control (median) (fraction of control); higher = less growth inhibition, active = hit call of the paper
# In short: (§2)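 Area under the growth curve, calculated by the trapezoidal rule up to entry into stationary phase, was normalised to vehicle wells on the same plate. Strains had been passaged twice overnight without oxygen and then grown in mGAM in 96-well plates from OD578 0.01, each with an approved-drug library compound at 20 μM in 1% DMSO. OD578 was read hourly over 24 h in an anaerobic incubator, and the median of three biological replicates is given.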
# P. vulgatus WT = experiment: as above
# In short: as §2
# [3] = tested on: S. enterica typhimurium WT; experiment: as above
# In short: as §2
# [4] = tested on: S. enterica typhimurium tolC KO; experiment: as above
# In short: as §2
# 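For growth AUC normalised to DMSO control (median) in this document: active when median AUC fell below 0.1.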
Structure (SMILES),growth AUC normalised to DMSO control [1],growth AUC normalised to DMSO control (Shigella flexneri),growth AUC normalised to DMSO control (Vibrio cholerae),growth AUC normalised to DMSO control [2],growth AUC normalised to DMSO control (P. vulgatus RND KO),growth AUC normalised to DMSO control (P. vulgatus WT),growth AUC normalised to DMSO control [3],growth AUC normalised to DMSO control [4]
O=C1c2ccccc2C(=O)C1c1ccccc1 [Phenindione],0.982,0.956,0.983,0.983,0.997,0.989,0.998,0.977
Nc1nc(N)nc(-c2cc(Cl)ccc2Cl)n1 [Irsogladine maleate],0.998,1,0.999,0.995,0.959,0.977,0.999,1
O=C1OCCN1/N=C/c1ccc([N+](=O)[O-])o1 [Furazolidone],0.391 (active),0.0191 (active),0.0449 (active),0.842 (active),0.0122 (active),0.00859 (active),0.459,0.609
COc1ccc2cc([C@H](C)C(=O)O)ccc2c1 [(S)-Naproxen],0.992,1.01,0.96,0.964,1.01,1.04,0.994,0.998
Clc1ccc2nsnc2c1NC1=NCCN1 [Tizanidine hydrochloride],0.977,0.988,0.993,1,0.992,1,1.01,0.998
CN(c1nccc(=O)[nH]1)C1CCN(c2nc3ccccc3n2Cc2ccc(F)cc2)CC1 [Mizolastine],1.02,1.04,1.02,1.01,0.929,0.921,1.01,0.906
COc1ccccc1OCCNCC(O)COc1cccc2[nH]c3ccccc3c12 (stereo not given) [Carvedilol],1.02,1,0.994,0.997,0.995,0.989,0.994,0.944
CCOc1ccc2c(c1)C(C)=CC(C)(C)N2 [Ethoxyquin],0.998,0.95,0.958,0.986,0.971,0.972,1.01,1
CC1=C(CC(=O)O)c2cc(F)ccc2/C1=C\c1ccc([S+](C)[O-])cc1 (stereo not given) [Sulindac],0.976,0.994,1.01,1.03,0.996,0.968,1,0.984
CN1CCCC(CC2c3ccccc3Sc3ccccc32)C1 (stereo not given) [Metixene hydrochloride],0.987,1,0.944,1,0.774,0.704,1.01,0.923
Nc1ccc(S(=O)(=O)Nc2ccccn2)cc1 [Sulfapyridine],0.986,0.95,0.984,0.994,1.01,1,0.998,1
CCN(CCCc1ccccc1)CCCc1ccccc1 [Alverine citrate salt],0.985,0.966,0.841 (active),0.971,1.02,1.03,1,0.961
Nc1c2c(nc3ccccc13)CCCC2 [Tacrine hydrochloride],0.995,1.03,1.02,0.98,0.999,1.06,0.986,0.992
CCC(=O)O[C@]1(C(=O)SCF)[C@H](C)C[C@H]2[C@@H]3C[C@H](F)C4=CC(=O)C=C[C@]4(C)[C@@]3(F)[C@@H](O)C[C@@]21C [Fluticasone propionate],0.996,1.01,1,1,0.998,0.988,0.993,0.998
CCOc1ccc(NC(C)=O)cc1 [Phenacetin],0.992,0.959,0.984,0.973,1,0.997,1,1
